Results on 5 molecules are retold here after PubChem BioAssay.

Assay [1] can be described thus: E. coli DRC41 culture turbidity changes, primary screen, E. coli filamentation inducer project, strain DRC41, OD650, 48 h (AID 1152).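 Note: E. coli MC1000 strain DRC41 lacking acrAB efflux pump and sulA.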 The note with it: E. coli DRC41 (acrAB sulA), higher = more signal, called active from +8 up or from −8 down.
A short description of assay [2]: small-molecule binders of probe aLefty1, primary screen, biochemical, small-molecule microarray, 635/667 nm fluorescence (AID 1153).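 Note: score merges spot fluorescence with signal-to-noise ratio from the scanned slide images.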 The note with it: higher = more signal.
A short description of assay [3]: PSAC antagonists in infected red cells, primary screen, cell-based, P. falciparum Indochina, OD700, 1 h (AID 1154). Conditions: P. falciparum Indochina infected RBC osmotic lysis, higher = more signal, called active from +8 up or from −8 down.
Assay [4] in a line: PSAC antagonists in infected red cells, primary screen, cell-based, P. falciparum Indochina, OD700, 2 h (AID 1155).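 Note: lysis reports solute entry through the parasite surface anion channel PSAC; channel blockers reduce lysis of infected cells.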 The note with it: P. falciparum Indochina infected erythrocytes, osmotic lysis OD700; higher = more signal, called active from +8 up or from −8 down.
Assay [5] is described as follows: osmotic lysis modulators in infected erythrocytes, primary screen, PSAC antagonist project, cell-based, P. falciparum Indochina, OD700, 3 h (AID 1156). The note with it: higher = more signal, called active from +8 up or from −8 down.
A short description of assay [6]: PSAC antagonists in infected red cells, primary screen, cell-based, P. falciparum Indochina, OD700, 18 h (AID 1157). The note with it: P. falciparum Indochina infected erythrocytes, osmotic lysis OD700, 18 h; higher = more signal, called active from +8 up or from −8 down.
A short description of assay [7]: modulators of S6 phosphorylation in cells, primary screen, cell-based, A549, cytoblot, luminescence, serum-stimulated (AID 1158).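 Note: serum-stimulated A549 lung adenocarcinoma cells; signal is phosphorylated S6 detected by cytoblot immunostaining with HRP secondary.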 The note with it: A549 phospho-S6 cytoblot, 5 h, higher = more signal.
Assay [8] has as its target NADPH oxidase 2 (Homo sapiens) (UniProt P04839). Briefly: NOX2-dependent H2O2 signal modulators, primary screen, NOX inhibitor project, cell-based, HEK293-NOX2, PMA-stimulated, Amplex Red fluorescence (AID 1159). Note: test concentration not given here. The note with it: 45 min, higher = more signal, called active from +8 up or from −8 down.
In assay [9] the target is NADPH oxidase 4 (Homo sapiens) (UniProt Q9NPH5). Briefly: NOX4-dependent H2O2 signal modulators, primary screen, NOX inhibitor project, cell-based, HEK293-NOX4, tetracycline-induced, Amplex Red fluorescence (AID 1160). The note with it: 45 min, higher = more signal, called active from +8 up or from −8 down.
Assay [10] deals with NADPH oxidase 5 (Homo sapiens) (UniProt Q96PH1). Briefly: NOX5-dependent H2O2 signal modulators, primary screen, NOX inhibitor project, cell-based, HEK293-NOX5, Amplex Red fluorescence (AID 1161). The note with it: HEK293-NOX5, ionomycin, 45 min, higher = more signal.
Assay [11] is described as follows: A549 cell viability effects, profiling panel, calcein-AM fluorescence, 48 h, basal (AID 1162). Note: test concentration not given here. The note with it: higher = more signal.
Assay [12] in a line: adipocyte viability effects, profiling panel, cell-based, 3T3-L1 adipocytes, calcein-AM fluorescence, 48 h, basal (AID 1163). Note: test concentration not given here. The note with it: 3T3-L1 adipocytes viability, higher = more signal.
Assay [13] can be described thus: HepG2 cell viability effects, profiling panel, calcein-AM fluorescence, 48 h, basal (AID 1164). Note: test concentration not given here. The note with it: higher = more signal.
Assay [14] can be described thus: MM1S cell viability effects, profiling panel, calcein-AM fluorescence, 48 h, basal (AID 1165).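 Note: viability of MM1S multiple myeloma cells under basal unstimulated conditions; test concentration not given here.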 The note with it: higher = more signal.
Assay [15] can be described thus: basal RPMI8226 viability, no added stimulus, profiling panel, cell-based, calcein-AM fluorescence, 48 h, PK04 Diversity Set (AID 1166).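 Note: cells grown under basal conditions without added stimulus; test concentration not given here.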 Conditions: RPMI8226 myeloma viability, higher = more signal.
The nature of assay [16]: basal HepG2 mitochondrial membrane potential changes, profiling panel, cell-based, JC-1 fluorescence, 24 h, 100 nL compound (AID 1167). Note: test concentration not given here. Conditions: higher = more signal.
Assay [17] in a line: basal 3T3-L1 adipocyte mitochondrial potential changes, profiling panel, cell-based, JC-1 fluorescence, 3T3-L1 adipocytes, 24 h, 100 nL compound (AID 1168). Note: test concentration not given here. The note with it: JC-1 mitochondrial fluorescence, higher = more signal, called active from +8 up or from −8 down.
Assay [18] in a line: basal RPMI8226 mitochondrial membrane potential changes, profiling panel, cell-based, JC-1 fluorescence, 24 h, 100 nL compound (AID 1169). Note: test concentration not given here. The note with it: RPMI8226 myeloma, JC-1 mitochondrial potential fluorescence, higher = more signal.
A short description of assay [19]: basal MM1S mitochondrial membrane potential changes, profiling panel, cell-based, JC-1 fluorescence, 24 h, 100 nL compound (AID 1170). Note: test concentration not given here. Conditions: higher = more signal.
Assay [20] can be described thus: A549 lung cancer cell viability effects, profiling panel, resazurin fluorescence, 24 h, PK04 Diversity Set (AID 1171). Note: test concentration not given here. The note with it: higher = more signal, called active from +8 up or from −8 down. On the technique in general: The colour change of resazurin is a common sign of viable cells or microbes.

Each structure is given as a SMILES string. Calls of active or inactive are those of the source.

Sequence of NADPH oxidase 2 (Homo sapiens) (P04839 whole entry, looked up): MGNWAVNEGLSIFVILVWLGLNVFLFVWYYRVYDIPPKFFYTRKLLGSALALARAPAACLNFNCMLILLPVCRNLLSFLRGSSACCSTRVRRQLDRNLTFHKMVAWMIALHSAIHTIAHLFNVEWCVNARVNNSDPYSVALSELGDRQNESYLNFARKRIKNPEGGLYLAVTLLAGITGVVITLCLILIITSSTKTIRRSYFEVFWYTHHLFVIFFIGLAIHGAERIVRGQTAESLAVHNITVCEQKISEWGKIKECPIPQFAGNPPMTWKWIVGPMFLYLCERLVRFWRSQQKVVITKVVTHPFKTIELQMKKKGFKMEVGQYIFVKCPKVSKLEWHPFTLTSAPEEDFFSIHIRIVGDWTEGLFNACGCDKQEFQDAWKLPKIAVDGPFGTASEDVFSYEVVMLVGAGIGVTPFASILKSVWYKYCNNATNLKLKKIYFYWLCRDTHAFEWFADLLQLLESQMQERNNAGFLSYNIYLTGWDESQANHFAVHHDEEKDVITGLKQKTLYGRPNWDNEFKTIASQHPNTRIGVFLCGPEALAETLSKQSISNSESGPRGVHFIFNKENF
Sequence of NADPH oxidase 5 (Homo sapiens) (Q96PH1 whole entry, looked up): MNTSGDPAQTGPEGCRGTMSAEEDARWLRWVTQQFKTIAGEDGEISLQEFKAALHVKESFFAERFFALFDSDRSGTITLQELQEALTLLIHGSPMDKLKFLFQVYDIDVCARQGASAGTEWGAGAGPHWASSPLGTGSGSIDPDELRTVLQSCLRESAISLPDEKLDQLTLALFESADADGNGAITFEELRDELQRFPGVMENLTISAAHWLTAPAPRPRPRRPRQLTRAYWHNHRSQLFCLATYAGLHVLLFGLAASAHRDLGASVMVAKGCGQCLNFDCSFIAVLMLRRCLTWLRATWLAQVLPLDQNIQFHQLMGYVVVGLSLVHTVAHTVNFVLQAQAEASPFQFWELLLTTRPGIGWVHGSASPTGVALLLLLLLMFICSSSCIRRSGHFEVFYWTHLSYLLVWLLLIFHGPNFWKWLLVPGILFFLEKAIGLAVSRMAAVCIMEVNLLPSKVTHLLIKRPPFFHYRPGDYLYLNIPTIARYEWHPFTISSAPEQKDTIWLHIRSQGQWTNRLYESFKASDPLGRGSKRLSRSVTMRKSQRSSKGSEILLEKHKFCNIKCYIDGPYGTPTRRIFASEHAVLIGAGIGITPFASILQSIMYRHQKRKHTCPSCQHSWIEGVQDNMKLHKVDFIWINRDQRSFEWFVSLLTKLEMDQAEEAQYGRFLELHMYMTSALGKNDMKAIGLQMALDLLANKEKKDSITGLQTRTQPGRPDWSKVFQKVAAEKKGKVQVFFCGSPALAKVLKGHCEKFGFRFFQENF
Sequence of NADPH oxidase 4 (Homo sapiens) (Q9NPH5 whole entry, looked up): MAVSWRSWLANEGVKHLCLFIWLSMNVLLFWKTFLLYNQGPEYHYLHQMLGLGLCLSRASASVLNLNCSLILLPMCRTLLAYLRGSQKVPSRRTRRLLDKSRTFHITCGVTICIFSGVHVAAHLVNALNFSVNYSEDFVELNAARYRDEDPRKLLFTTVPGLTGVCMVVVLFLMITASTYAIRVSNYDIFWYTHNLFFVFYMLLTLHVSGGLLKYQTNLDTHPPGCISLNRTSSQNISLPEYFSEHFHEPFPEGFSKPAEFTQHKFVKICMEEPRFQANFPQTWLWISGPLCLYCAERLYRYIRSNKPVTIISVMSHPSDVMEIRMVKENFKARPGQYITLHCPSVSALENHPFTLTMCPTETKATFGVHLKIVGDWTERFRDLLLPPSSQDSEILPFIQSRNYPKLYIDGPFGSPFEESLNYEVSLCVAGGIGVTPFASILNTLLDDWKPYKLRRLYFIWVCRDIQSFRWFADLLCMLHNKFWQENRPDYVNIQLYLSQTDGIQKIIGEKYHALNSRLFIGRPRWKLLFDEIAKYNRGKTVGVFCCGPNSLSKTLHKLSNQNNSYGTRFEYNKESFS

On to `COCCOC(=O)N1C(=O)[C@@]2(c3cc(C#CCCO)ccc31)[C@H](c1ccccc1OCCO)N1[C@H](c3ccccc3)[C@H](c3ccccc3)OC(=O)[C@H]1[C@@H]2C(=O)N1CCN(c2ncccn2)CC1`, for which the z-score in assay [1] was -0.33 (inactive); in assay [3] it was 2.52 (inactive); in [4], 1.32 (inactive); in assay [5], -0.293 (inactive); in assay [6], 0.708 (inactive); in [7] it was -0.262. Besides, the z-score in [8] was 1.22 (inactive); in assay [9], 1.05 (inactive); in assay [10] it was 1.16; in assay [11], -0.442; in assay [12], -0.692; in assay [13], 0.0682. In addition, the z-score in assay [14] is -0.448; in assay [15], -0.0718; in assay [16] it was 0.609; in assay [17] it was 0.188 (inactive); in [18], -0.0523; in assay [19], -1.1. In addition, the z-score in [20] was -0.467 (inactive). The molecule also came in with a composite z-score in assay [2] of 0.85.
`[N-]=[N+]=Nc1ccccc1[C@H]1OC(c2ccc(OCCCO)cc2)=N[C@@]1(CCS(=O)(=O)c1ccccc1)C(=O)O`: the z-score in assay [1] was 0.671 (inactive); in assay [3], 31.2 (active); in [4], 24.9 (active); in assay [5], 1.32 (inactive); in assay [6], 4.75 (inactive); in [7], -0.351. The z-score in [8] is -2.11 (inactive); in [9], 0.851 (inactive); in assay [10], -0.73; in [11], 0.318; in assay [12], 1.69; in [13] it was -0.0825. Moreover, the z-score in assay [14] was -1.42; in assay [15] it was 0.682; in [16], -3.45; in assay [17], -1.65 (inactive); in assay [18], 0.0104; in [19] it was -0.0976. In [20], the z-score is 0.315 (inactive). Also, in assay [2], the composite z-score turned out to be 0.373.
Take `CN(C)CCCCNC(=O)[C@H]1C[C@H]2C(=O)N[C@@H](Cc3ccccc3)C(=O)N2[C@H]1c1ccc(O)cc1`: the z-score is 1.22 (inactive) in assay [1]; -0.0717 (inactive) in [3]; -0.63 (inactive) in assay [4]; 0.347 (inactive) in assay [5]; -0.512 (inactive) in assay [6]; 0.403 in [7]. Moreover, the z-score in assay [8] was -1.35 (inactive); in [9] it was -1.66 (inactive); in assay [10] it was -3.92; in assay [11], -0.451; in assay [12], 0.7; in assay [13] it was -0.98. The z-score is -0.417 in assay [14]; 0.287 in [15]; -0.77 in assay [16]; -0.248 (inactive) in assay [17]; -0.136 in assay [18]; -0.149 in assay [19]. For the same molecule, in assay [20], the z-score is -0.1 (inactive). The molecule further gave a composite z-score in assay [2] of 0.0161.
Regarding `O=C1O[C@@H](c2ccccc2)[C@@H](c2ccccc2)N2[C@@H](c3ccccc3OCCO)[C@]3(C(=O)Nc4ccc(C#CC5(O)CCCCCC5)cc43)[C@@H](C(=O)Nc3nc4ccccc4s3)[C@H]12`, the z-score was -0.478 (inactive) in assay [1]; 3.1 (inactive) in assay [3]; 3.75 (inactive) in [4]; 1.96 (inactive) in assay [5]; 1.56 (inactive) in assay [6]; 0.361 in [7]. The z-score was 1.42 (inactive) in assay [8]; 0.501 (inactive) in assay [9]; 1.28 in assay [10]; -1.49 in assay [11]; 0.601 in assay [12]; -3 in assay [13]. Besides, the z-score in [14] is -3.22; in [15], -4.17; in [16], -2.67; in assay [17], 2.71 (inactive); in [18], -0.863; in [19], -1.41. The z-score in assay [20] was -1.34 (inactive). The composite z-score in [2] was -0.12.
`CC1=C2[C@@H](CCc3ccccc3)OB(O)C[C@@H]2n2c(=O)n(-c3ccccc3)c(=O)n2C1`: the z-score was -0.616 (inactive) in assay [1]; 1.57 (inactive) in assay [3]; 0.323 (inactive) in assay [4]; -0.318 (inactive) in assay [5]; -0.31 (inactive) in assay [6]; 0.417 in [7]. The z-score was -0.416 (inactive) in assay [8]; -1.61 (inactive) in [9]; -0.939 in assay [10]; 0.328 in assay [11]; -0.448 in [12]; -0.335 in assay [13]. The z-score in assay [14] was 0.271; in assay [15], -1.14; in [16] it was -2.01; in assay [17], 0.553 (inactive); in assay [18], 0.146; in [19], -0.126. Also, the z-score in assay [20] is -0.699 (inactive). Moreover, in [2], the composite z-score was -0.347.
